# Data published in PubChem BioAssay (NCATS).
# “And” between values parts separate entries of the source, which are not always exact repeats. Equal values may be shown once. Results filed as inconclusive are left out. The source made the active and inactive calls. Unless noted, how the calls were made is not given here.
# Columns and labels:
# [1] = qHTS Assay for Identifying Gametocytocidal Compounds (AID 743244; active means well fitted curve in the direction sought with a large enough effect; further: potency means the concentration at half of the fitted maximal effect;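 on max response: on the % scale 0 is the no-effect control and ±100 the full control effect; actives lower the fluorescent signal which means gametocytes are killed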); conditions: P. falciparum 3D7 stage III-V gametocytes, alamarBlue, 72 h; max response: stronger effect = lower value
# Outline: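 Stage III–V gametocytes of P. falciparum 3D7 were seeded at 20,000 cells/well onto pre-dispensed compounds. After 72 h, 37 °C, 5% CO2, alamarBlue was added for another 24 h.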
# [2] = qHTS profiling of the MIPE4 collection as inhibitors of Plasmodium falciparum (3D7) proliferation (AID 743344);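 further: scaled between DMSO vehicle wells and 0.29 µM artemisinin as full inhibition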; conditions: P. falciparum 3D7 in erythrocytes, SYBR Green DNA fluorescence, 72 h; at 28.5 µM (top of the series) unless noted
# Outline: (§1)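 Parasite DNA was quantified by SYBR Green I fluorescence (ex 485, em 535 nm) after overnight lysis in saponin/Triton buffer at room temperature. Cultures at 0.3% parasitemia and 2.5% hematocrit were first exposed to compound for 72 h at 37 C; signals were normalised to artemisinin (0.29 uM) and vehicle wells.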
# [3] = qHTS profiling of the MIPE4 collection as inhibitors of Plasmodium falciparum (DD2) proliferation (AID 743345); conditions: P. falciparum Dd2 in erythrocytes, SYBR Green DNA, 72 h; at 28.5 µM (top of the series) unless noted
# Outline: as §1
# [4] = qHTS profiling of the MIPE4 collection as inhibitors of Plasmodium falciparum (DD2) proliferation (Rep 2) (AID 743346); conditions: P. falciparum Dd2 in erythrocytes, SYBR Green DNA, 72 h; at 28.5 µM (top of the series) unless noted
# Outline: as §1
SMILES,max response [1],"parasite growth, % of DMSO control [2]","parasite growth remaining, % of DMSO control (lower = more inhibition) [3]","parasite growth, % of control (lower = inhibition) [4]",Potency [1]
Cc1c(C(=O)NN2CCCCC2)nn(-c2ccc(Cl)cc2Cl)c1-c1ccc(Cl)cc1,2.34% (inactive),6.76%,8.4%,17.7%,
C[Se]CCC(N)C(=O)O (stereo not drawn),-7.98% (inactive),99.6% [at 57.5 µM],105% [at 57.5 µM],135% [at 57.5 µM],
CC(C)[N+]1(C)[C@@H]2CC[C@H]1CC(OC(=O)C(CO)c1ccccc1)C2 (stereo partly drawn),6.21% (inactive) and -2.53% (inactive),82.2%,89.9%,77.3%,
CN(C)CCc1c[nH]c2ccc(Cn3cncn3)cc12,-0.403% (inactive),89.2%,102%,62.6%,
CCOc1cc(CC(=O)N[C@@H](CC(C)C)c2ccccc2N2CCCCC2)ccc1C(=O)O,1.56% (inactive),83.8%,123%,91.4%,
Cc1ccc(NC(=O)c2ccc(CN3CCN(C)CC3)cc2)cc1Nc1nccc(-c2cccnc2)n1,,6.13%,10.8%,24.1%,12.6 µM (active)
CCC[C@@H]1C[C@@H](C(=O)N[C@@H]([C@H]2O[C@H](SC)[C@H](O)[C@@H](O)[C@H]2O)[C@@H](C)O)N(C)C1,-9.02% (inactive),28.5%,50.3%,67.1%,
COC1=C(OC)C(=O)C(CCCCCCCCCCO)=C(C)C1=O,-5.2% (inactive),61.7%,84.8%,32.3%,
Cc1cc(=O)oc2cc(O)ccc12,14.2% (inactive),85.5%,101%,107%,
CCC1=C(C)CN(C(=O)NCCc2ccc(S(=O)(=O)NC(=O)NC3CCC(C)CC3)cc2)C1=O (stereo not drawn),36.8% (inactive),98.4%,91.8%,85.1%,
N=C(N=C(N)N)N1CCOCC1,0.738% (inactive),106%,96.2%,93.1%,
COc1cc(C(C)=O)ccc1OCCCN1CCC(c2noc3cc(F)ccc23)CC1,6.32% (inactive),29.6%,54.6%,40.6%,
c1cnc2cc3c(cc2n1)C1CNCC3C1,-11.9% (inactive),94.7%,96.8%,52.2%,
CC1=C(C(=O)O)N2C(=O)[C@@H](NC(=O)[C@H](N)C3=CCC=CC3)[C@H]2SC1,-5.14% (inactive),79.3%,87.3%,74.3%,
CCCCc1ccc2nc(NC(=O)OC)[nH]c2c1,5.64% (inactive),49.5%,85.9%,56.6%,
Cc1cccc(CN2CCN(C(c3ccccc3)c3ccc(Cl)cc3)CC2)c1 (stereo not drawn),0.914% (inactive),6.23%,7.56%,22.6%,
CCOC(=O)c1c(C)n(C)c2ccc(O)cc12,2.91% (inactive),93.9%,93.3%,87.1%,
O=c1oc2cc(O)ccc2s1,-6.04% (inactive),85.1%,123%,54.9%,
CN(c1nccc(=O)[nH]1)C1CCN(c2nc3ccccc3n2Cc2ccc(F)cc2)CC1,6.96% (inactive),23.2%,81.9%,23.1%,
Nc1ncn([C@H]2C[C@H](O)[C@@H](CO)O2)c(=O)n1,-3.47% (inactive),98%,99.3%,91.2%,
CN(C)C(=O)COC(=O)Cc1ccc(OC(=O)c2ccc(N=C(N)N)cc2)cc1,10.2% (inactive),75%,93%,43%,
CC(S)C(=O)NCC(=O)O (stereo not drawn),-4.83% (inactive),95.6%,123%,91.7%,
